# Assay outcomes (PubChem BioAssay)
# Shown is part of a subset that was picked to be rich in hits.
# Dicer inh = inhibitors of human Dicer processing of pre-microRNA; Q9UPY3; cat-ELCCA pre-miR-21 Dicer processing, chemiluminescence; active compounds read high; z-score at 25 µM; hit rate 6% among 47,000; AID 1347074; in the data active = z-score above about 3, passing the limit was not always enough;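 also: plate controls were vehicle for no effect and no enzyme for full effect; higher signal means more uncleaved substrate so more Dicer inhibition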
# Numbers without * were called inactive.
SMILES,Dicer inh
Cc1c(Cc2c(F)cccc2Cl)c(=O)oc2cc(OC(=O)c3ccco3)ccc12,0.42
CC1=C(C(=O)OCCc2ccccc2)C(c2ccc(C)cc2)C2=C(CCCC2=O)N1 (stereo unspecified),0.5
COCCc1nnc2n1N=C(c1ccc(Br)cc1)CS2,-0.4
C/C(=N\Nc1nc2c(c(=O)n(C)c(=O)n2C)n1Cc1ccccc1)c1ccncc1,0.42
COc1ccc(C2SCCN2S(=O)(=O)c2ccc(F)cc2)cc1 (stereo unspecified),1.1
COC(=O)c1sc2ccccc2c1Cl,-0.81
CS(=O)c1ccc(Oc2ccc(C(F)(F)F)cc2[N+](=O)[O-])cc1 (stereo unspecified),0.25
COC(=O)c1ccc(CN2C(=O)C(=O)c3ccccc32)cc1,1.23
COc1cccc(-c2nnc(SCc3cccc(Cl)c3)o2)c1,-0.19
Brc1ccc2c(c1)CN(Cc1ccccc1)CO2,4.45*
O=C(CSc1nc2ccccc2nc1N1CCCC1)N1CCN(c2ccc(F)cc2)CC1,2.58
Cc1cc([N+](=O)[O-])ccc1N1CCCC1,-0.69
Cc1onc(-c2ccccc2Cl)c1NC(=O)Nc1cccc(Cl)c1Cl,0.8
O=C(NCc1ccncc1)c1cc2n(n1)C(C(F)(F)F)CC(c1ccco1)N2 (stereo unspecified),0.35
CSc1scc2c1-c1nc(SCc3ccc(Cl)cc3)ncc1CC2,13.7
CCOC(=O)Nc1ccccc1C(=O)OC,5.39*
COc1cc(N=C(N)N=C(N)N)cc(OC)c1OC,0.49
CCOC(=O)NNC(=O)NCCCc1ccc2ccc3cccc4ccc1c2c34,2.28
CCCCC#Cc1cncc(C(=O)N/N=C/c2ccccc2)c1,-0.3
COc1ccc(C2CC(=O)C3=C(C2)Nc2ccccc2NC3c2cc(OC)ccc2OC)cc1 (stereo unspecified),-0.4
CCn1c2ccccc2c2cc(CN3CCC(N4CCCCC4)CC3)ccc21,-0.94
CN1CCc2c(sc3c2C(=O)NC(c2ccc(-c4ccc(F)cc4)o2)N3)C1 (stereo unspecified),-0.33
CCOC(=O)CCC(C#N)(c1cccs1)N1CCOCC1 (stereo unspecified),0.02
O=c1cc(CSC(=S)N2CCSCC2)c2ccccc2[nH]1,-0.65
CCN(CC)CCCNS(=O)(=O)c1c(C)c(C)c(C)c(C)c1C,2.36
SMILES,Dicer inh
CC(=O)Nc1ccc(S(=O)(=O)Nc2ncccn2)cc1,-0.86
COc1ccccc1N1C(=O)C2C3C=CC(CC3)C2C1=O (stereo unspecified),0.02
COc1cccc(-c2nc(-c3ccc(Cl)cc3)no2)c1,3.01*
CC1=C(C(=O)OCCOC(C)C)C(c2cccc(Cl)c2)C2=C(CC(c3cccs3)CC2=O)N1 (stereo unspecified),-0.16
Cc1ccc(-c2nnc(N3CCOCC3)c3ccccc23)cc1S(=O)(=O)N1CCOCC1,-1.32
Clc1ccc2nc(NC3=NCN(Cc4ccccc4)CN3)oc2c1,1.2
COc1ccc(C2CC(=O)C3=C(C2)NC(C)=C(C#N)C3c2ccc(F)cc2)cc1 (stereo unspecified),4.52*
CN(C)CCCN1C(=O)C(=O)/C(=C(\O)c2ccc(F)cc2)C12C(=O)N(C)c1ccccc12 (stereo unspecified),2.55
CSC(=NC(C)C)NC(C)C,-0.6
Cc1cc2n(n1)C(c1cccc(O)c1)Nc1c(C)cccc1-2 (stereo unspecified),4.32*
COc1ccc(/C=N/N=C(\N)SCc2ccc(F)cc2)cc1,-0.05
COc1ccc(NC(c2ccccn2)c2ccc3cccnc3c2O)cc1 (stereo unspecified),3.12*
CCOC(=O)/C(=C(/C)Nc1ccc(F)cc1)C1CC(=O)N(c2ccccc2)C1=O (stereo unspecified),0.06
CCCNC(=O)O/N=C(\C)c1cc2cc([N+](=O)[O-])ccc2o1,0.23
Cc1ccc(C(=O)NNc2ncnc3cc(-c4ccc(C(C)(C)C)cc4)sc23)cc1,6.16*
Cn1c(-c2ccccc2O)n[nH]c1=S,-0.26
COC(=O)c1ccccc1NC1SC(=O)N(c2ccccc2)C1=O (stereo unspecified),0.52
O=C(Nn1cnnc1)c1c(F)cccc1F,-0.3
COc1cc([N+](=O)[O-])c(C)cc1Sc1ccc(C)cc1,-0.13
COc1ccc2c(c1)c(C(=O)CNc1nccs1)c(C)n2C,6.63
CCN(CCS(=O)(=O)c1ccc(Cl)cc1)C(=S)Nc1ccc(Cl)c(Cl)c1,-2.62
COc1ccc(C(=O)Oc2ccc3c(=O)c(Oc4ccccc4Br)coc3c2)cc1,1.39
CCCOC(=O)CSc1nnc(-c2ccc(N(C)C)cc2)o1,-1.4
CCSCCOC(=O)C1=C(C)NC2=C(C(=O)CCC2)C1c1ccc(OC)c(Br)c1 (stereo unspecified),2.2
Clc1ccc(Nc2nnns2)cc1,1.6
SMILES,Dicer inh
CC1(C)CC(=O)C=C(SCC(=O)c2ccc(Cl)cc2)S1,-3.58
C=CCOc1ccc(C2N3CC4(C(C)C)CN2CC(C(C)C)(C3)C4=O)cc1 (stereo unspecified),1.36
CSc1nnc(-c2ccc(Br)cc2)o1,1.54
COc1ccc(NC(=O)c2cc3nc(-c4ccco4)cc(C(F)(F)F)n3n2)cc1OC,-0.42
COCCCN1C(=O)C(=O)/C(=C(\O)c2ccc(Cl)cc2)C12C(=O)N(C)c1ccccc12 (stereo unspecified),-0.78
COCCNS(=O)(=O)c1ccc(C)c(-c2nnc3c4ccccc4c(C)nn23)c1,1.36
O=S(=O)(CCS(=O)(=O)c1cccs1)c1ccc(Cl)cc1,-0.66
Nc1nnc(-c2ccc(Cl)cc2)s1,8.65*
Cn1nc(-c2ccccc2)cc1NC(=O)Nc1ccc(OC(F)(F)F)cc1,-0.35
CCc1ccc(C2C3=C(CCCC3=O)Nc3[nH]n(-c4ccccc4)c(=O)c32)cc1 (stereo unspecified),-0.55
O=C(Nc1sc2c(c1C(=O)O)CCCCC2)c1ccco1,2.7
Cc1c(CC(=S)N2CCOCC2)sc2ccccc12,-0.68
O=C(Cc1ccccc1Cl)N/N=C(/C(=O)O)c1ccccc1,-1.64
CCOc1ccc2c(c1)C(=O)C(c1cc(=O)c3ccccc3[nH]1)C2=O (stereo unspecified),6.13*
Cc1cc2n(n1)C(c1ccccc1F)Nc1c(C)cccc1-2 (stereo unspecified),0.62
CC(C)(CO)NC(=S)Nc1cccc(F)c1,-0.02
COc1ccccc1CNc1nc2ccccc2n1C,3.77*
C=CCOc1cccc(C2c3c(oc4ccc(C)cc4c3=O)C(=O)N2Cc2ccc3c(c2)OCO3)c1 (stereo unspecified),-0.04
CC1=C(C(=O)OCC(C)C)C(c2ccccc2)C2=C(CC(c3ccccc3)CC2=O)N1 (stereo unspecified),3.6*
COc1ccc(OC)c(CN2CCN(S(=O)(=O)c3ccc(Cl)cc3)CC2)c1,3.07*
Cc1occc1-c1nnc(SCC(=O)O)o1,3.36*
Cc1ccc2ncnc(NC3CCCCC3)c2c1,4.71*
Fc1ccc(OCc2nnc3n2N=C(c2ccc(Br)cc2)CS3)cc1,-1.03
O=C1C2C3c4ccccc4C(CO)(c4ccccc43)C2C(=O)N1c1ccccc1Cl (stereo unspecified),0.88
CSc1nnc(-c2ccc(C)cc2)o1,0.94
CCOc1ccc2c(c1)C(C)CC(C)(C)N2C(=O)NC1CCCCC1 (stereo unspecified),1.58
O=C1NCCN=C(c2ccccc2)c2ccccc21,0.36
O=S(=O)(c1ccc(NC(=S)NC2CCCC2)cc1)N1CCCCC1,1.83
COc1ccc(CN=C(C)C2CCOC2=O)cc1 (stereo unspecified),-1.53
